Potency and affinity values are given separately.
Test system: Klebsiella pneumoniae
Details: Concentration 32 ug.mL-1; ASSAY_TEST Inhibition of Bacterial Growth; detection method Absorption (OD600); MEDIA CAMHB; plate type 384well; NBS; CORNING #3640; time 18 hr

Row | SMILES | Inhibition [%]
1 | O=C(COc1ccc2ccccc2c1)N/N=C/c1c[nH]c2ccccc12 | 8.99
2 | N#CC1(Br)C(=NBr)Oc2ccc3ccccc3c2C1c1ccccc1[N+](=O)[O-] (stereo not given) | 5.57
3 | C#CCNc1nc(N)c(C#N)c(-c2ccccc2)c1C#N | -20.09
4 | Cl.ClCCCC1CCNCC1 | 10.49
5 | CCOC(=O)C1=C(C)Nc2nc3c(c(N)c2C1c1ccc([N+](=O)[O-])cc1)CCCC3.Cl (stereo not given) | 18.29
6 | CCOC(=O)CCc1c[nH]c2ccccc12 | -13.33
7 | O=C(NCc1ccccc1)c1cc2ccccc2[nH]1 | 1.5
8 | COC(=O)C(=Cc1ccc([N+](=O)[O-])cc1)NC(=O)c1ccccc1 | 11.76
9 | CNC(=O)c1c(Cl)c2cc(OCc3ccccc3)ccc2n1C | 13.13
10 | C/C(Cc1ccccc1)=N\NC(=O)c1c[nH]c2ccccc12 | -16.37
11 | C#CCN(C)Cc1cc2cc(OCc3ccc(OC)c4ncccc34)ccc2n1C | -13.41
12 | Cn1c(C(=O)NCc2ccccc2)cc2cc(OCCCC3CCN(Cc4ccccc4)CC3)ccc21 | 8.4
13 | N#CC1=C(N)Oc2c(ccc3ccccc23)C1c1cccc([N+](=O)[O-])c1 (stereo not given) | 11.95
14 | CC1CN(C)c2c(C#N)c(-c3ccccc3)c(C#N)c(=N)n21 (stereo not given) | 18.9
15 | C#CCN(C)c1nc(N(C)CC#C)c(C#N)cc1C#N | 11.71
16 | N#Cc1c(N)nc(N2CCOCC2)c(C#N)c1-c1ccccc1 | 3.68
17 | Cc1ccc2nc(Cl)c(/C=N/C(C)(C)C)cc2c1 | 7.37
18 | O=C1OC(c2ccc([N+](=O)[O-])cc2)=NC1=Cc1ccccc1 | 6.09
19 | NNC(=O)Cc1c[nH]c2ccccc12 | 17.86
20 | O=C(N[C@H]1CC[C@@H](Br)[C@@H](Br)C1)C(F)(F)F | 11.37

Row | SMILES | Inhibition [%]
21 | COc1ccccc1C1c2ccc3ccccc3c2Oc2nc3c(c(N)c21)CCCC3 (stereo not given) | 8.8
22 | CCOC(=O)c1cc2ccccc2[nH]1 | 16.5
23 | COc1nc2ccccc2cc1C=O | -3.66
24 | C#CCNc1nc(NCCCC2CCN(Cc3ccccc3)CC2)c(C#N)cc1C#N.Cl | -17.1
25 | CCOc1nc(N)c(C#N)c(-c2ccccc2)c1C#N | 4.68
26 | Cl.NNN1CCc2ccccc21 | 17.38
27 | CN(C)c1nc(Cl)c(C#N)c(-c2ccccc2)c1C#N | 5.58
28 | Cl.ClCCCCN1CCCCC1 | -0.73
29 | C#CCNc1nc(OC)c(C#N)c(-c2ccccc2)c1C#N | 13.71
30 | CCOC(=O)C1=C(C)Nc2nc3c(c(N)c2C1c1cccc(OC)c1)CCCC3 (stereo not given) | 2.7
31 | COC(=O)C(=Cc1ccc(OC)cc1)NC(=O)c1ccccc1 | 13.3
32 | C#CCN(C)c1nc(Cl)c(C#N)c(-c2ccccc2)c1C#N | 7.31
33 | O=C(Cc1c[nH]c2ccccc12)NN=Cc1ccccc1 | -6
34 | COc1nc2nc3c(c(N)c2cc1C#N)CCCC3 | 13.26
35 | COc1ccc(C2C(C#N)=C(N)Oc3ccc4ccccc4c32)cc1 (stereo not given) | 8.69
36 | O=C1OC(c2ccccc2)=NC12CC2c1ccc([N+](=O)[O-])cc1 (stereo not given) | 15.67
37 | COc1ccc(C2c3ccc4ccccc4c3OC(=NBr)C2(Br)C#N)cc1OC (stereo not given) | 8.89
38 | COc1ccc(C2c3c(nc4c(c3N)CCCC4)Oc3ccc4ccccc4c32)cc1 (stereo not given) | 8.01
39 | N#Cc1cc2c(N)n[nH]c2nc1N | 6.95
40 | Cl.NC1(C(=O)O)CC1c1ccccc1 (stereo not given) | 9.92
